# Reference: PubChem BioAssay (EPA / NIEHS)
# Several values for one entry are separate records, joined by “and”; a condition that tells them apart may be missing. Equal entries are not always repeated. Inconclusive results are not listed. More than one record can exist for a structure, and the calls need not agree. Activity calls are given as the source filed them. The calls were made as follows: active = hit-call score of the fitted dose curve at least 0.9, where 1 is the maximum; inconclusive = response in the unintended direction; inactive = score below 0.9.
# Key:
# [1] = biological target: human Norepinephrine Transporter (NET), SLC6A2 (gene 6530) (UniProt P23975); test: NVS_TR_hNET: NovaScreen (NVS) Transporter Assay for human Norepinephrine Transporter (NET) (AID 2283377);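 also: cell-free membrane protein extracted from CHO cells expressing human NET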;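 as to AC50: displacement of radioligand from human NET seen as loss of scintillation signal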
# In short: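 In this cell-free binding screen, chemicals at 25 uM (duplicate) compete with a radioligand for CHO-derived human NET over 1 hour, with filter-based radiodetection.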
# [2] = biological target: mouse Estrogen Receptor alpha (Era), Esr1 (gene 13982) (UniProt P19785); test: NVS_NR_mERa: NovaScreen (NVS) Nuclear Receptor Binding Assay for mouse Estrogen Receptor alpha (Era) (AID 2283378);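 also: hit means loss of bound radioligand signal relative to DMSO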
# In short: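 Filter scintillation counts of bound radioligand, measured 18 h post-dose, gave the readout; decreased signal relative to DMSO controls indicated displacement from mouse Era. Primary screen ran in duplicate at 25 uM; active chemicals were retested across concentrations.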
# [3] = biological target: Norway rat Vesicular Monoamine Transporter (VMAT2), neurotransmitter transporter, Slc18a2 (gene 25549) (UniProt Q01827); test: NVS_TR_rVMAT2: NovaScreen (NVS) Transporter Assay for Norway rat Vesicular Monoamine Transporter (VMAT2), neurotransmitter transporter (AID 2283376);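 also: actives lower the bound radioligand signal below the DMSO level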
# In short: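 Binding endpoint from rat forebrain tissue, cell-free; 1 h incubation; filtered radioligand counted; 25 uM duplicate primary then dose series; DMSO negative control.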
# [4] = biological target: Estrogen receptor beta (Homo sapiens) (UniProt Q92731); test: OT_ER_ERbERb_1440: Odyssey Thera (OT) 24-hour HEK293T Protein-Complementation Assay for Estrogen Receptor-beta/-beta Homodimer (AID 2283380);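 also: fluorescence gain from ER beta LBD homodimer complementation read by laser scanning cytometry; scored as signal increase over DMSO baseline for both agonists and antagonists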
# In short: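 HEK293T cells stably expressing human ER-beta LBD (aa 310-547) PCA homodimer pair, dosed 24 h; formaldehyde-fixed, Draq5-stained. Readout: increase in nuclear (agonist) or nuclear plus cytoplasmic (antagonist) fluorescence intensity versus DMSO, gain-of-signal fitting.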
# [5] = biological target: Retinoic acid receptor RXR-alpha (Homo sapiens) (UniProt P19793); test: OT_NURR1_NURR1RXRa_0480: Odyssey Thera (OT) 8-hour HEK293T Protein Complementation Assay for Nurr1/retinoid X receptor (RXR) (AID 2283385)
# In short: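 Interaction of bait and prey reconstitutes a functional reporter, whose fluorescence was measured in HEK293T cells dosed with compound for 8 hours. Signal gain relative to DMSO defined the single endpoint.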
# [6] = biological target: Retinoic acid receptor RXR-alpha (Homo sapiens) (UniProt P19793); test: OT_NURR1_NURR1RXRa_1440: Odyssey Thera (OT) 24-hour HEK293T Protein Complementation Assay for Nurr1/retinoid X receptor (RXR) (AID 2283386)
# In short: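 Steps: fragment-tagged Nurr1 and RXRα expressed in HEK293T; compounds added; after 24 h, complemented reporter quantified by fluorescence intensity; signal increase over DMSO fitted as the single endpoint.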
# [7] = biological target: Estrogen receptor (Homo sapiens) (UniProt P03372); test: OT_ERa_GFPERaERE_0120: Odyssey Thera (OT) 2-hour HeLa Transcription Induction Assay for Estrogen Receptor (AID 2283382)
# In short: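 Cells (human cervical HeLa) receive compound, incubate 2 hours, then are imaged for fluorescent reporter induction. Images are quantified by high content analysis, and activity is fitted as gain of signal against DMSO.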
# [8] = biological target: rat Serotonin Transporter (SERT), Slc6a4 (gene 25553) (UniProt P31652); test: NVS_TR_rSERT: NovaScreen (NVS) Transporter Assay for rat Serotonin Transporter (SERT) (AID 2283375)
# In short: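 Radioligand displacement, filter scintillation readout; rat forebrain membrane prep, 1 h post-dose. Single-conc 25 uM duplicate screen, then concentration-response on actives. Loss of signal vs DMSO baseline.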
# [9] = biological target: Bile acid receptor (Homo sapiens) (UniProt Q96RI1); test: OT_FXR_FXRSRC1_0480: Odyssey Thera (OT) 8-hour HEK293T Protein-Complementation Assay for Farnesoid X receptor/SRC-1 Co-activator (AID 2283383)
# In short: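 PCA, HEK293T, 8 h compound exposure; FXR–SRC-1 binding reconstitutes split reporter; fluorescence intensity; positive-direction fit vs DMSO.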
# Sequence of Norway rat Vesicular Monoamine Transporter (VMAT2), neurotransmitter transporter, Slc18a2 (gene 25549) (Q01827 whole entry, looked up): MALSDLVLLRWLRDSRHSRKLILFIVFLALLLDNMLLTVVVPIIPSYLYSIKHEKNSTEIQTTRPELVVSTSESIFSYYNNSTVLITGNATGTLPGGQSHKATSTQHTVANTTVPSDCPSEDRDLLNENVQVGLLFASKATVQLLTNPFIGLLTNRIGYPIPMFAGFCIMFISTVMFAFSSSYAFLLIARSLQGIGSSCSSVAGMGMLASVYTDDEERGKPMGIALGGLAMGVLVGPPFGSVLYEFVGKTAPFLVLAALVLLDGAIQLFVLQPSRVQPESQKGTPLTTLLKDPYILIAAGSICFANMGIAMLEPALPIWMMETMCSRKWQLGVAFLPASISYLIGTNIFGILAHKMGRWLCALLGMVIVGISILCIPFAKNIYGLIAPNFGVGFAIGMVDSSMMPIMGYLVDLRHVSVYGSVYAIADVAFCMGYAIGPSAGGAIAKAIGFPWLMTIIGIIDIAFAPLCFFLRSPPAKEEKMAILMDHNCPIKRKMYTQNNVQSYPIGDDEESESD
# Sequence of Retinoic acid receptor RXR-alpha (Homo sapiens) (P19793 whole entry, looked up, the tested form may be a part): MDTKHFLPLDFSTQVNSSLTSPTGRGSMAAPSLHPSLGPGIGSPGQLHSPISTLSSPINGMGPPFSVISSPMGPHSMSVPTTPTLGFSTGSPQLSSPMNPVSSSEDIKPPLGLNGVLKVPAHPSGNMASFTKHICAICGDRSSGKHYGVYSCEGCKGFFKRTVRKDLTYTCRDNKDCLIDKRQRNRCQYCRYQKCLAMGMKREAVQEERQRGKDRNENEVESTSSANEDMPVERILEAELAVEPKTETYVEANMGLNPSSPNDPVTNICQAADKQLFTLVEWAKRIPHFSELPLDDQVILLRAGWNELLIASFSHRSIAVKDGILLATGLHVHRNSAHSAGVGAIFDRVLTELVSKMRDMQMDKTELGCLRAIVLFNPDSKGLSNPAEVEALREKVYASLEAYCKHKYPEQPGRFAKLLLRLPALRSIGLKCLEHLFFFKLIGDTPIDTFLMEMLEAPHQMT
# Sequence of Estrogen receptor beta (Homo sapiens) (Q92731 whole entry, looked up, the tested form may be a part): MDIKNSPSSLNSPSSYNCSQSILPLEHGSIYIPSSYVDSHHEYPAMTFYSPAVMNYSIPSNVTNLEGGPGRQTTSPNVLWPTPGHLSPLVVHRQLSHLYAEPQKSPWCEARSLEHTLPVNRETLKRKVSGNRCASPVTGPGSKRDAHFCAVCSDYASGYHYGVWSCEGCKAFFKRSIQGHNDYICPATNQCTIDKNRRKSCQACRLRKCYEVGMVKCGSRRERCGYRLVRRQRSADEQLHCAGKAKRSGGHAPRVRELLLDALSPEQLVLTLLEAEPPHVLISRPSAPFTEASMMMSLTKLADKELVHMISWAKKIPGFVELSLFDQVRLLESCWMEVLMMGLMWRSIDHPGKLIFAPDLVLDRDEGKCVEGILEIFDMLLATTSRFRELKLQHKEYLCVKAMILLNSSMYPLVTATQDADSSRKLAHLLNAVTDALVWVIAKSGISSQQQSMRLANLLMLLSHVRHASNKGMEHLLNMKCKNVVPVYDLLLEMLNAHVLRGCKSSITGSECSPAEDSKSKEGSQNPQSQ
# Sequence of human Norepinephrine Transporter (NET), SLC6A2 (gene 6530) (P23975 whole entry, looked up): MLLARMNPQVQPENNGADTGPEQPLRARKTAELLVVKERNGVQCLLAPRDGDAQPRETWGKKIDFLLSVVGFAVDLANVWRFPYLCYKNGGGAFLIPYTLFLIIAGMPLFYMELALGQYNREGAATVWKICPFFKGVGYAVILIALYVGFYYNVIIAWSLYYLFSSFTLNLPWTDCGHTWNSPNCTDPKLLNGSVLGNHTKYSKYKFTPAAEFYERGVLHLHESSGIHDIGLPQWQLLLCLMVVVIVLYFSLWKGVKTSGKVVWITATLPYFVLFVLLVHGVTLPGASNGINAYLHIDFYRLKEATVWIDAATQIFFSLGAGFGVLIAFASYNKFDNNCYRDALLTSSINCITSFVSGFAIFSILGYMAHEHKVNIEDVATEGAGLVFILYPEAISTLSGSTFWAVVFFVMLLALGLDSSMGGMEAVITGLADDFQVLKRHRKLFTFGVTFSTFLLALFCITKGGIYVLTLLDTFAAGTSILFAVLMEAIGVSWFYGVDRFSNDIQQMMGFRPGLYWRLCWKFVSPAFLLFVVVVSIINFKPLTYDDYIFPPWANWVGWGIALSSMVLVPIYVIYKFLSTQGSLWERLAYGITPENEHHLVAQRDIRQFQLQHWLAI
# Sequence of Bile acid receptor (Homo sapiens) (Q96RI1 whole entry, looked up): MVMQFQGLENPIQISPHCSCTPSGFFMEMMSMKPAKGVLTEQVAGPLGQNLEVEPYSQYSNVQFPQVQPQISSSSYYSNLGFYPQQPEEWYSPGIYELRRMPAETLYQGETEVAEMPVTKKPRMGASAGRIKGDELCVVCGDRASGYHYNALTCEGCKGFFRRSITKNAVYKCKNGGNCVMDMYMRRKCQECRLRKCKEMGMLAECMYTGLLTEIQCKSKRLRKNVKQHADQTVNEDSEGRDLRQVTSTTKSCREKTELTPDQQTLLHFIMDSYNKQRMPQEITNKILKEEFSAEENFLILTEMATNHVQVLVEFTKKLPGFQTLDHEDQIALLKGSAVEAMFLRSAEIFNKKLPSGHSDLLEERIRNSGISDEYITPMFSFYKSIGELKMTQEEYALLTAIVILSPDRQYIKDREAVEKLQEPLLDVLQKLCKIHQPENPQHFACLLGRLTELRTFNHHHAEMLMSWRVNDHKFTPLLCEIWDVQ
# Sequence of mouse Estrogen Receptor alpha (Era), Esr1 (gene 13982) (P19785 whole entry, looked up): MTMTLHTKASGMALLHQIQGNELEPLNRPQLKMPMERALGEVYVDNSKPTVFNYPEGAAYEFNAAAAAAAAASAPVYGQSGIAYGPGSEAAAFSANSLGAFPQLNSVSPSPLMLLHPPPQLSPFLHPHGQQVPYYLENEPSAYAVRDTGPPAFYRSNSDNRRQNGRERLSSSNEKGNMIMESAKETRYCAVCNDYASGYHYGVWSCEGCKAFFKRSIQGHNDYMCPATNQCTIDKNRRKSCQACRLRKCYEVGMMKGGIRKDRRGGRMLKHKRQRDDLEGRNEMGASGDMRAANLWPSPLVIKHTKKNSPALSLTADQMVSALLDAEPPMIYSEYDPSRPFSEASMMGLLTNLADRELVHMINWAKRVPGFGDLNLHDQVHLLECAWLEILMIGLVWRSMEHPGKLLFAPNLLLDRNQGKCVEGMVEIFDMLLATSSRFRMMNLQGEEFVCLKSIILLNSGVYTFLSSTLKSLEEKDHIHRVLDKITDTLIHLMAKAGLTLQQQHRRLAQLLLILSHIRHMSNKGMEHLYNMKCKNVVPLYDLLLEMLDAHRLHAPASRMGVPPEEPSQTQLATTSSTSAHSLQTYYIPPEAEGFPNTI
# Sequence of rat Serotonin Transporter (SERT), Slc6a4 (gene 25553) (P31652 whole entry, looked up): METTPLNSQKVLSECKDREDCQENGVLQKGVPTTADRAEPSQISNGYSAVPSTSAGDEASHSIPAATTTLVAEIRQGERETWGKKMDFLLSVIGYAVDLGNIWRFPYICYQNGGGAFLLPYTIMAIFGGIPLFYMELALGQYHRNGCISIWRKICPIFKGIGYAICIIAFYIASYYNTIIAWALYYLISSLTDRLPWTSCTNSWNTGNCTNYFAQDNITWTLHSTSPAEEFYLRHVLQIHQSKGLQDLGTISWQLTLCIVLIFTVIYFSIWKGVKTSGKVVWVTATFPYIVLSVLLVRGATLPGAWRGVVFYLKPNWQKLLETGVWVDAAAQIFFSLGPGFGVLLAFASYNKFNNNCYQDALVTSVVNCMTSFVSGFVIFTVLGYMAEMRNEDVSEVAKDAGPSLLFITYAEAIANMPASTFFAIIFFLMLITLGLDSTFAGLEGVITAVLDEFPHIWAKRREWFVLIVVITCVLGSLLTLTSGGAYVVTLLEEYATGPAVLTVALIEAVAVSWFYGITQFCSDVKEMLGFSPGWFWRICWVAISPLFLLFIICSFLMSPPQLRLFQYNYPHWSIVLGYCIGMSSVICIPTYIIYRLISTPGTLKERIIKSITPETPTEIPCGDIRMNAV
# Sequence of Estrogen receptor (Homo sapiens) (P03372 whole entry, looked up): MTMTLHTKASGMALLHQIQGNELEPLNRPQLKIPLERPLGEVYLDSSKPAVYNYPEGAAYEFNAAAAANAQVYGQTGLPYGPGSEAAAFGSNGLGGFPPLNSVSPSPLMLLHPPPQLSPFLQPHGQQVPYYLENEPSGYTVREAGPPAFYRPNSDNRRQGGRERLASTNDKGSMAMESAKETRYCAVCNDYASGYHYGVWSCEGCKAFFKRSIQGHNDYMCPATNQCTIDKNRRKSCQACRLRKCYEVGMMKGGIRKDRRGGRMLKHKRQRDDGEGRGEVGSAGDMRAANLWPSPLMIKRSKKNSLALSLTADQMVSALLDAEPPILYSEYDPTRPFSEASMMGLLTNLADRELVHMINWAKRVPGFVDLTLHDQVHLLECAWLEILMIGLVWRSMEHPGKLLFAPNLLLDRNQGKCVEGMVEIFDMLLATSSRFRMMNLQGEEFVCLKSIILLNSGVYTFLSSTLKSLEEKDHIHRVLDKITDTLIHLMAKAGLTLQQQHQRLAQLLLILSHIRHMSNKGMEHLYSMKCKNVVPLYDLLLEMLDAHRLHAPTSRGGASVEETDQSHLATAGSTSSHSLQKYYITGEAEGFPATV
smiles,measurement,setting,value
O=[N+]([O-])c1ccc(Nc2ccccc2)cc1,AC50,[1],20.4 µM (active)
same,outcome,[2],inactive
Cc1cc(C(C)(C)c2ccc(O)c(C)c2)ccc1O,AC50,[1],8.57 µM (active)
Oc1cc(Cl)c(Cl)cc1Cl,outcome,[3],inactive
same,AC50,[1],10.8 µM (active)
same,AC50,[4],75.1 µM (active)
same,AC50,[5],78.3 µM (active)
same,outcome,[5],inactive
same,AC50,[6],81.6 µM (active) and 83.4 µM (active)
N#CCCC(Br)(C#N)CBr (centres undefined),outcome,[1],inactive
same,AC50,[4],11.9 µM (active)
same,outcome,[7],inactive
same,outcome,[6],inactive
BrCC(Br)c1ccccc1 (centres undefined),outcome,[1],inactive
[Cl][Sn]([c]1ccccc1)([c]1ccccc1)[c]1ccccc1,outcome,[3],inactive
same,AC50,[1],1.19 µM (active)
N#Cc1ccccc1N,AC50,[8],17.6 µM (active)
same,outcome,[1],inactive
Oc1cccc(-c2ccccc2)c1,outcome,[3],inactive
same,outcome,[1],inactive
Oc1ccc(Cc2ccc(O)cc2)cc1,AC50,[1],25 µM (active)
CC1(C)[C@H](C(=O)O[C@H](C#N)c2cccc(Oc3ccccc3)c2)[C@@H]1/C=C(\Cl)C(F)(F)F,outcome,[1],inactive
same,outcome,[4],inactive
same,outcome,[9],inactive
CCOC(=O)C(SP(=S)(OC)OC)c1ccccc1 (centres undefined),AC50,[1],9.9 µM (active)
CC(C)(C)c1cc([N+](=O)[O-])cc(C(C)(C)C)c1O,outcome,[2],inactive
O=C(O)C1(c2ccc3c(c2)OC[C@H](Cc2ccc(-c4ccccc4)cc2)[C@H]3O)CCCC1,AC50,[1],5.29 µM (active)
same,AC50,[9],77 µM (active)
same,AC50,[5],76.2 µM (active) and 86.6 µM (active)
same,AC50,[6],79.5 µM (active) and 87.5 µM (active)
CC1CC(=O)O1 (centres undefined),outcome,[3],inactive
CCCCCCCCCCCCOS(=O)(=O)O,outcome,[3],inactive
same,outcome,[5],inactive
same,outcome,[6],inactive
